Assay outcomes (PubChem)
IL1B secr inh: qHTS for Inhibitors of Inflammasome Signaling: IL-1-beta AlphaLISA Primary Screen; THP-1 LPS/ATP IL-1B secretion, AlphaLISA, 16 h; hits give low values; activity change, % at 57.5 µM; hit rate 4.7% among 360,000; in the data active = activity change below about -50%; inconclusive = mostly about -30% to -49%
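Secreted IL-1B measured by AlphaLISA bead assay after 16 h compound exposure of THP-1 cells; compounds (final up to 57.5 uM) added 1 h before LPS (250 ng/mL) and ATP (1.25 mM) stimulation; lower signal means less secretion.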
TDP1 cell CPT: qHTS for Inhibitors of human tyrosyl-DNA phosphodiesterase 1 (TDP1): qHTS in cells in presence of CPT | chicken DT40 Tdp1-/-;hTDP1 cells + 20 nM CPT, ATP luminescence, 48 h | Potency, µM (doses to about 46.2 µM), for inactives: at the highest dose activity change, negative = growth inhibition, actives largely listed as inhibitors | hit rate 12% among 420,000 | AID 686979, 2013; note: potency is the fitted concentration of half-maximal effect; nearly all actives have a fitted effect of over 55% in size
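Cell growth measured by CellTiter-Glo luminescence after a minimum 48 h, 37 C compound exposure with 20 nM CPT in Tdp1-knockout DT40 cells stably expressing hTDP1, seeded 400/well; qHTS titration format.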
12-LOX inh: Primary qHTS assay for inhibitors of human arachidonate 12S-lipoxygenase (ALOX12): Round 2; hit rate 1.1% among 580,000; Potency, µM (series often up to 108 µM), inactives show at the highest dose activity change, negative = inhibition, hits mostly inhibitors; purified 12hLO, xylenol orange hydroperoxide absorbance; Polyunsaturated fatty acid lipoxygenase ALOX12 (Homo sapiens), P18054; note: potency is the fitted concentration of half-maximal effect
Target sequence (P18054 whole entry, looked up): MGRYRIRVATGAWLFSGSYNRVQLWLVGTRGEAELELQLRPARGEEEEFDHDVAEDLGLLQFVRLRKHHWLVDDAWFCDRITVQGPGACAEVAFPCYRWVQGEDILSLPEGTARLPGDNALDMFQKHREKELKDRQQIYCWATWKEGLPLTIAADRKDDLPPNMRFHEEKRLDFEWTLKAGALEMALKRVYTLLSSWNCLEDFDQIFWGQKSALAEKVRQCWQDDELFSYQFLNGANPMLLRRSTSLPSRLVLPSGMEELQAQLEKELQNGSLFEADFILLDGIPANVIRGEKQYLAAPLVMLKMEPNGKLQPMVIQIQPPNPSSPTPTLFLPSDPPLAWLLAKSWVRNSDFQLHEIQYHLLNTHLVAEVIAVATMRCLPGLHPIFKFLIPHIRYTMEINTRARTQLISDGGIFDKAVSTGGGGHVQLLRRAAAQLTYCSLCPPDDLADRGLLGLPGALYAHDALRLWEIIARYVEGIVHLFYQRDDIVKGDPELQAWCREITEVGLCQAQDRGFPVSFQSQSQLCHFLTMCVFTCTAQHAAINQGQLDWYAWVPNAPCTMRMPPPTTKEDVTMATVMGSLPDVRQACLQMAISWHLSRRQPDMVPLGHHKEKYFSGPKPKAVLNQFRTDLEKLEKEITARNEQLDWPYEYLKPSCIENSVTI
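Purified human 12hLO at 150 nM in 25 mM Hepes, 0.01% Triton X-100, pH 7.0, preincubated 15 min at room temperature with compound. Reaction started with 40 uM arachidonic acid, 30 min at room temperature. Hydroperoxide measured by Fe-xylenol orange, 573/405 nm absorbance ratio.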
TDP1 cell noCPT: qHTS for Inhibitors of human tyrosyl-DNA phosphodiesterase 1 (TDP1): qHTS in cells in absence of CPT; DT40 Tdp1-/- hTDP1 cells, no CPT, ATP luminescence, 48 h; hit rate 15% among 420,000; Potency, µM (doses to about 46.2 µM), without a hit: at the top dose activity change, negative = growth inhibition, most hits filed as inhibitors; note: potency is the fitted concentration of half-maximal effect; nearly all actives have a fitted effect of over 55% in size
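Chicken DT40 Tdp1-/- cells complemented with human TDP1, screened without camptothecin (DMSO vehicle only), 400 cells/well. Compounds pin-transferred, cells incubated at 37 °C for at least 48 hr. Growth read as ATP-dependent luminescence (CellTiter-Glo, 30 min at RT).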
HT1080-NT tox: qHTS for induction of synthetic lethality in tumor cells producing 2HG: qHTS for the HT-1080-NT fibrosarcoma cell line | HT-1080-NT fibrosarcoma viability, CellTiter-Glo ATP luminescence, 48 h | Potency, µM (titrated, usually from 46.1 µM), without a hit: at the top dose activity, negative = less viability, actives largely listed as cytotoxic | hit rate 1.6% among 360,000 | AID 686970, 2013;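 note: NT is the 2HG producing partner of a matched IDH1 knockdown line; potency is the fitted concentration of half-maximal effect; 0% = DMSO-treated cells and -100% = media-only wells without cells; nearly all actives have a fitted effect of over 55% in size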
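Luminescent CellTiter-Glo readout after 48 hours of compound exposure at 37 degrees C defined viability of HT-1080-NT cells. Activity was normalized to DMSO wells and cell-free media wells; concentration-response curves were fitted and assigned curve classes.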
HT1080 IDH1KD tx: qHTS for induction of synthetic lethality in tumor cells producing 2HG: qHTS for the HT-1080-IDH1KD cell line. HT-1080 IDH1 knockdown viability, ATP luminescence, 48 h. Potency, µM (highest dose often 46.1 µM), for the others: top-dose activity, negative = toxicity, actives largely listed as cytotoxic. hit rate 2% among 360,000. AID 686971, 2013;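 note: potency is the fitted concentration of half-maximal effect; 0% = DMSO wells and -100% = cell-free medium wells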
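Knockdown cells (IDH1KD HT-1080) received compounds 2 h after plating at 750 cells/well and were kept 48 h at 37 °C in 5% FBS RPMI. A CellTiter-Glo luminescence read gave % activity for curve fitting.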
* hit, by the source's call; u = inconclusive; x = no result given; ! = not active in a repeat; [ ] = dose if it differs, or a comment. This excerpt belongs to a sample that is enriched for hits. Unless noted, calls come from the whole dose curve; as a rule, active = well fitted curve in the direction sought with a large enough effect; inconclusive = small, poorly fitted or top-dose-only effect, or another doubt; inactive = no such curve, though single readings can be large; an effect the other way counts as inactive or inconclusive. Unless noted, % is set by controls: 0 for no effect and ±100 for the full control effect.

SMILES	IL1B secr inh	TDP1 cell CPT	12-LOX inh	TDP1 cell noCPT	HT1080-NT tox	HT1080 IDH1KD tx
COc1ccccc1CNC(=O)CN1C(=O)CSc2ccc(S(=O)(=O)N3CCCCC3)cc21	x	u	-10.3%	20.6µM*	x	x
O=C1CC(c2ccccc2)N(C(=O)C2CC2)CCCN(C(=O)COc2ccccc2)CCN1 (configuration not stated)	x	x	18.5%	x	x	x
COc1ccc(N=C2C(=Nc3ccc(OC)cc3)N(c3ccc(OC)cc3)C(=S)N2c2ccccc2)cc1	-20.4	20.6µM*	9.5%[57.4 µM]	18.4µM*	u	3.9%
CCOC(=O)c1cc(C(C)(O)CCC=C(C)C)on1 (configuration not stated)	x	x	-19.7%	x	x	x
O=C(c1ccc(S(=O)(=O)Cc2ccccc2F)c([N+](=O)[O-])c1)N1CCCC1	-103.0*	18.4µM*	2.7%	u	u	u
COc1cccc(CNC(=O)C2CCCN(S(=O)(=O)c3ccc4c(c3)C(C)(C)C(=O)N4C)C2)c1 (configuration not stated)	-3.4	14.6µM*	2.2%[57.4 µM]	u	4.6%	-0.6%
Cc1c(Cl)cccc1-n1c(SCC(=O)N2CCC(C(=O)O)CC2)nc2ccccc2c1=O	8.4	-2.0%	2.3%	3.1%	0.0%	10.5%
CCN1C(=O)C(CC(=O)Nc2ccc(OC)cc2)N(CCc2ccc(OC)cc2)C1=S (configuration not stated)	-86.3*	u	u	u	-26.3%	1.2%
CCCCn1c(-c2ccccc2)cnc1SCC(=O)NCCc1ccc(OC)c(OC)c1	-76.6*	23.1µM*	10.0%	25.9µM*	-19.4%	-26.9%
COc1ccc(-n2ncc(C(=O)Nc3cccc(C(F)(F)F)c3)c2C2CCN(C(=O)OC(C)(C)C)CC2)cc1	x	u	0.0%	u	x	x
COc1ccc(Cl)cc1NC(=O)CN(C)CC(=O)Nc1ccc(Br)cc1	-88.5*	u	56.7%	u	u	u
O=C(CN1CCCc2ccccc21)N1CCc2ccccc21	48.8	16.4µM*	80.6%	u	-2.5%	-17.7%
O=C(OCC(=O)N1CCOCC1)c1cc(S(=O)(=O)N2CCOCC2)c(Cl)cc1Cl	-84.4*	-11.8%	0.0%	-0.1%	0.4%	0.7%
C#CCNC(=O)CC[C@@H]1CNC(=O)[C@@H]2C[C@H](NC(=O)c3cccc(F)c3)CN12	x	x	8.0%[176 µM]	x	x	x
CCOc1ccc(-c2nnc(SCC(=O)NC3CCCCC3)nc2-c2ccc(OCC)c(OC)c2)cc1OC	x	-6.0%	7.7%	-27.1%	x	x
COc1ccccc1NS(=O)(=O)c1cc(NC(=O)C(C)(C)C)ccc1N1CCOCC1	-18.3	u	-18.6%	-22.6%	12.0%	11.3%
CCOc1cc(Cl)c(S(=O)(=O)NCCCn2ccnc2)cc1Cl	1.6	20.6µM*	23.9%	16.4µM*	-1.8%	u
Cc1cccc(OCC(=O)O/N=C(\N)c2ccncc2)c1	2.9	2.8%	13.4%	-2.7%	-0.9%	0.1%
CCCCCCCCC/C(=N\O)c1ccccn1	61.1	23.1µM*	0.0%	23.1µM*	-29.0%	u
Cc1ccc2nc3c(c(Nc4ccc(O)cc4)c2c1)CCC3	-6.4	u	6.7%	18.4µM*	-16.2%	-21.2%
COc1ccc(C(=O)N2CCCC2(C)C(=O)O)cc1C(F)(F)F (configuration not stated)	0.0	-17.6%	0.8%	-0.9%	2.5%	0.0%
FC(F)(F)C(Oc1nc(OC(C(F)(F)F)C(F)(F)F)nc(N2CCOCC2)n1)C(F)(F)F	x	x	-1.1%	x	x	x
COc1cccc(NC(=O)CCc2ncc(-c3ccc(C)c(C)c3)o2)c1	x	x	24.5%	x	x	x
CCN1CCC[C@H]1CNC(=O)c1c(OC)ccc(Br)c1OC	2.8	33.5µM*!	6.6%	29.9µM*!	-0.5%	1.5%
COc1ccc(CNc2oc(-c3ccc(COc4ccc(OC)cc4)o3)nc2C#N)cc1	x	u	-8.7%	u	x	x
SMILES	IL1B secr inh	TDP1 cell CPT	12-LOX inh	TDP1 cell noCPT	HT1080-NT tox	HT1080 IDH1KD tx
CN(C)CC(CCC(CN(C)C)C(=O)c1ccccc1)C(=O)c1ccccc1 (configuration not stated)	-99.7*	1.46µM*	x	1.64µM*	3.26µM*	5.8µM*
Cc1sc2ccccc2[n+]1CCCCBr	x	3.98µM*	x	5.62µM*	x	x
CCCCN(C(=O)c1ccc(N2CCCC2=O)cc1)c1c(N)n(CCC)c(=O)[nH]c1=O	-11.1	-15.4%	17.3%	6.51µM*	2.2%	0.0%
CCOC(=O)C1CCN(Cc2cn3c(-c4ccc(OC)cc4)nnc3s2)CC1	x	20.6µM*	-2.8%	u	x	x
CCOC(=O)c1c(S(=O)(=O)NC2CCN(C(=O)OCC)CC2)c(C)n(C)c1C	1.0	-16.4%	0.4%	u	0.0%	-0.7%
Cn1c(SCc2ccccc2Cl)nc2c([nH]c3ccccc32)c1=O	x	-4.4%	-23.8%	-20.7%	x	x
CCN1C(=O)C(CC(=O)Nc2ccc(OC)cc2)N(Cc2ccc(OC)c(OC)c2)C1=S (configuration not stated)	-12.2	-13.2%	u	u	-5.2%	-5.5%
CC(C)c1ccc(NC(=O)C2Cc3c(-c4ccco4)ccnc3O2)cc1 (configuration not stated)	u	u	-7.7%	u	u	u
Cc1nn(-c2ccccc2)c(Cl)c1/C=N/NC(=O)c1[nH]ncc1Br	-21.2	u	4.0%	u	-21.9%	-11.7%
COc1ccc(C(C(=O)NC2CCCCC2)N(C(=O)c2sc(C)nc2C)c2ccccc2)cc1 (configuration not stated)	27.6	8.9%	-7.3%	-24.3%	5.7%	0.5%
CCn1c(SCC(=O)Nc2cccc(C(=O)O)c2)nnc1-c1cc2ccccc2o1	x	x	18.2%	x	x	x
C=CCc1c(C)nc(Nc2nc(C)c3cccc(C)c3n2)[nH]c1=O	x	x	-14.7%	x	x	x
COc1cc(-c2noc(CN3CCN(c4ccccc4)CC3)n2)cc(OC)c1OC	x	u	-16.3%	20.6µM*	x	x
O=C(N/N=C/c1cc2ccccc2[nH]1)c1ccccc1Cl	14.5	0.2%	5.1%	-28.6%	4.5%	0.8%
OCC1(CNCc2cccnc2)C[C@@H](O)[C@@H](O)C1 (some centres not stated)	x	x	20µM*	x	x	x
O=C1CN(C(=O)c2c(F)cccc2F)C(c2ccccc2)c2cc(Br)ccc2N1 (configuration not stated)	-19.4	u	-29.7%	u	u	u
CCOC(=O)CSc1nc2ccc(NC(=O)c3cccc(F)c3)cc2s1	x	-21.3%	-8.9%	-26.5%	x	x
COC(=O)CNC(=O)Cc1c(C)n(C(=O)c2ccc(Cl)cc2)c2ccc(OC)cc12	23.5	-24.7%	-4.0%	0.7%	-12.3%	-11.4%
